Data published in the supplement of paper PMC10849652.
Targets with a hit are over-represented here; the source holds about 7,900 in all. About 0.6% of all pairs of compound and target were hits.

Assays:
Experiment in all cases: log2 fold change, soluble protein after heating vs DMSO (PISA); higher = thermal stabilisation; K562 cells, 10 uM, 30 min; active = over 0.2 and 3.5 SD of the protein, either way, in both replicates (recomputed)
bafetinib = compound: Cc1ccc(NC(=O)c2ccc(CN3CC[C@H](N(C)C)C3)c(C(F)(F)F)c2)cc1Nc1nccc(-c2cncnc2)n1 [bafetinib]
Summary of the method: (§1)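 K562 cells at 2×10^6 cells/mL were given 10 μM compound for 30 min. Aliquots then went through 3 min of heating across 48°C-58°C, were pooled, and were extracted in PBS with 0.5% NP-40 at 4°C, and the supernatant after 21,000xg for 90 min was quantified by TMTpro 16plex LC-MS/MS with channel sums equalised. Thermal stability relative to control samples, from duplicates, is given as log2 fold change.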

[1] = compound: Cc1cccc(CC(=O)N2CCc3c2ccc(-c2cn(C)c4ncnc(N)c24)c3F)n1
Summary of the method: as §1

nilotinib = compound: Cc1cn(-c2cc(NC(=O)c3ccc(C)c(Nc4nccc(-c5cccnc5)n4)c3)cc(C(F)(F)F)c2)cn1 [nilotinib]
Summary of the method: as §1

[2] = compound: Cc1nc(Nc2n[nH]c3c2CN(C(=O)N[C@H](CN(C)C)c2ccccc2)C3(C)C)c2sccc2n1
Summary of the method: as §1

dasatinib = compound: Cc1nc(Nc2ncc(C(=O)Nc3c(C)cccc3Cl)s2)cc(N2CCN(CCO)CC2)n1 [dasatinib]
Summary of the method: as §1

[3] = compound: Cc1ncc(-c2ccnc(Nc3ccc(S(C)(=O)=O)cc3)n2)n1C(C)C
Summary of the method: as §1

[4] = compound: Cn1cc(-c2ccc3c(c2)CCN3C(=O)Cc2cccc(C(F)(F)F)c2)c2c(N)ncnc21
Summary of the method: as §1

[5] = compound: Cn1cc(-c2ccc3nnc(C(F)(F)c4ccc5ncccc5c4)n3n2)cn1
Summary of the method: as §1

tipifarnib = compound: Cn1cncc1[C@@](N)(c1ccc(Cl)cc1)c1ccc2c(c1)c(-c1cccc(Cl)c1)cc(=O)n2C [tipifarnib]
Summary of the method: as §1

mubritinib = compound: FC(F)(F)c1ccc(/C=C/c2nc(COc3ccc(CCCCn4ccnn4)cc3)co2)cc1 [mubritinib]
Summary of the method: as §1

[6] = compound: NC(=O)Nc1cc(-c2cccc(F)c2)sc1C(=O)N[C@H]1CCCNC1
Summary of the method: as §1

[7] = compound: NC(=O)c1cnc(N[C@@H]2CCCC[C@@H]2N)nc1Nc1cccc(-n2nccn2)c1
Summary of the method: as §1

[8] = compound: NC1(c2ccc(-c3nc4ccn5c(=O)[nH]nc5c4cc3-c3ccccc3)cc2)CCC1
Summary of the method: as §1

[9] = compound: NCC(=O)Nc1ccc(-n2nc(C(F)(F)F)cc2-c2ccc3c(ccc4ccccc43)c2)cc1
Summary of the method: as §1

entinostat = compound: Nc1ccccc1NC(=O)c1ccc(CNC(=O)OCc2cccnc2)cc1 [entinostat]
Summary of the method: as §1

vorinostat = compound: O=C(CCCCCCC(=O)Nc1ccccc1)NO [vorinostat]
Summary of the method: as §1

citarinostat = compound: O=C(CCCCCCNC(=O)c1cnc(N(c2ccccc2)c2ccccc2Cl)nc1)NO [citarinostat]
Summary of the method: as §1

silmitasertib = compound: O=C(O)c1ccc2c(c1)nc(Nc1cccc(Cl)c1)c1ccncc12 [silmitasertib]
Summary of the method: as §1

[10] = compound: O=C1NC(=O)C(c2cnc3ccccn23)=C1c1cn2c3c(cc(F)cc13)CN(C(=O)N1CCCCC1)CC2
Summary of the method: as §1

[11] = compound: c1cc(OCCN2CCCCC2)cc(-c2n[nH]c3ccc(-c4nnc[nH]4)cc23)c1
Summary of the method: as §1

Measured: log2 fold change

CYP51A1 (UniProt Q16850)
UniProt Q16850, sequence (Q16850 whole entry, looked up): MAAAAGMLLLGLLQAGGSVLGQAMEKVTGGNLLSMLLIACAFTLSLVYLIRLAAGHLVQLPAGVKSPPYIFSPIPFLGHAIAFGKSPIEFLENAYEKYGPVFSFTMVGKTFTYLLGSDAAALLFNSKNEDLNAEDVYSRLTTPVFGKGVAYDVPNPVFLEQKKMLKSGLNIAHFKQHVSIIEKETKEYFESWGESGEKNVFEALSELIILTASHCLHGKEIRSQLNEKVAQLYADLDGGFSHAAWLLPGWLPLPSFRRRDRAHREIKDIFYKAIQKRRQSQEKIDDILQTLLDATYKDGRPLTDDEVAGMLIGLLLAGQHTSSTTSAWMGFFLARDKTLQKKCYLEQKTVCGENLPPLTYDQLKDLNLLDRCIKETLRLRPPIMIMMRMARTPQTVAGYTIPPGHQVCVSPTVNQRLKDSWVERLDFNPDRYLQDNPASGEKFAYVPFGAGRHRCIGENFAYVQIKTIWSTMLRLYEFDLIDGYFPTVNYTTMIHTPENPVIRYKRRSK
inactive: bafetinib 0.02 | [1] -0.019 | nilotinib 0.156 | [2] -0.03 | dasatinib 0.092 | [3] -0.016 | [4] -0.016 | [5] -0.143 | mubritinib 0.047 | [6] -0.018 | [7] -0.004 | [8] 0.024 | [9] -0.033 | entinostat -0.045 | vorinostat 0.119 | citarinostat 0.006 | silmitasertib 0.001 | [11] -0.112
active: tipifarnib 1.27 | [10] 0.964

DNM2 (UniProt P50570)
UniProt P50570, sequence (P50570 whole entry, looked up): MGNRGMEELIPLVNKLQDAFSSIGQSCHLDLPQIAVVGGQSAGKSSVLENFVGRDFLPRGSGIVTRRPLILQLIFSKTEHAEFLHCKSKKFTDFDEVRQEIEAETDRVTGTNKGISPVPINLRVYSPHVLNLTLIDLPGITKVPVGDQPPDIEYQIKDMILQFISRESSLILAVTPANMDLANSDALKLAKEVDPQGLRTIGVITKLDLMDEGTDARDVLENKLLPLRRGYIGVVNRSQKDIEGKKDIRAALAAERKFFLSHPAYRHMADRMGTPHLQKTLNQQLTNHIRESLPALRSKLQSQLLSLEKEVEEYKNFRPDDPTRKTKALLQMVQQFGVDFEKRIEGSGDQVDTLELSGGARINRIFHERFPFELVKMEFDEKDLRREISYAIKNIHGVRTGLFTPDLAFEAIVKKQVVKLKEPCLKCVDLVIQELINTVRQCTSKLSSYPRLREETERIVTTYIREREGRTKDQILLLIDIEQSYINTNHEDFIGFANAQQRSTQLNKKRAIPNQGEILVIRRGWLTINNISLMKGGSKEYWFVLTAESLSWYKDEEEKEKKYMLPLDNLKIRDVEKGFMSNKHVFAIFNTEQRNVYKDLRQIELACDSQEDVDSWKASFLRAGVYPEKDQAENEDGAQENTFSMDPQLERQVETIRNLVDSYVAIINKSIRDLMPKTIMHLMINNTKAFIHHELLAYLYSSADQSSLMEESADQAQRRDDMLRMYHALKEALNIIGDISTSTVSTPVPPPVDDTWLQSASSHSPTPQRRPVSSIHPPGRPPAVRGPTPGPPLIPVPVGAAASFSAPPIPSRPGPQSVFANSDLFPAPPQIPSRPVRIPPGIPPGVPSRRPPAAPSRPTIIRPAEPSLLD
inactive: bafetinib -0.035 | [1] 0 | nilotinib -0.054 | [2] -0.003 | dasatinib -0.099 | [3] 0 | [4] 0.075 | [5] 0.007 | tipifarnib -0.071 | mubritinib 0.017 | [6] -0.019 | [7] -0.037 | [8] -0.153 | [9] -0.023 | entinostat 0.005 | vorinostat 0.03 | citarinostat 0.051 | silmitasertib -0.054 | [10] 0.008 | [11] -0.014

FAF2 (UniProt Q96CS3)
UniProt Q96CS3, sequence (Q96CS3 whole entry, looked up): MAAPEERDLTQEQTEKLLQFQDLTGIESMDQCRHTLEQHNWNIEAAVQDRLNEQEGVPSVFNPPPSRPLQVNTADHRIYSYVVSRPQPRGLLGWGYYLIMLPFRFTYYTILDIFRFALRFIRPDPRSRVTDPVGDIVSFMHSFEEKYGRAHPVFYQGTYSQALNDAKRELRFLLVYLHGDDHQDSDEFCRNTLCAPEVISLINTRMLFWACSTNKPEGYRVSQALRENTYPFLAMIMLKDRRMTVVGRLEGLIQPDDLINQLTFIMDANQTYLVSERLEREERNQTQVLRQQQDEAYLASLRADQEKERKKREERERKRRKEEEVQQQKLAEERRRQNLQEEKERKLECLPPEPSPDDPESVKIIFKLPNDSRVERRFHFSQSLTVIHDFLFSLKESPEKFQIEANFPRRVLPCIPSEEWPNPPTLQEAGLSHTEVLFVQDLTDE
inactive: bafetinib -0.058 | [1] -0.022 | nilotinib -0.042 | [2] -0.049 | dasatinib -0.075 | [3] 0 | [4] 0.017 | [5] -0.04 | tipifarnib -0.021 | mubritinib -0.011 | [6] -0.016 | [7] -0.038 | [8] -0.038 | [9] -0.027 | entinostat 0.021 | vorinostat 0.092 | citarinostat 0.015 | silmitasertib 0.007 | [10] -0.054 | [11] -0.018

CTSC (UniProt P53634)
UniProt P53634, sequence (P53634 whole entry, looked up): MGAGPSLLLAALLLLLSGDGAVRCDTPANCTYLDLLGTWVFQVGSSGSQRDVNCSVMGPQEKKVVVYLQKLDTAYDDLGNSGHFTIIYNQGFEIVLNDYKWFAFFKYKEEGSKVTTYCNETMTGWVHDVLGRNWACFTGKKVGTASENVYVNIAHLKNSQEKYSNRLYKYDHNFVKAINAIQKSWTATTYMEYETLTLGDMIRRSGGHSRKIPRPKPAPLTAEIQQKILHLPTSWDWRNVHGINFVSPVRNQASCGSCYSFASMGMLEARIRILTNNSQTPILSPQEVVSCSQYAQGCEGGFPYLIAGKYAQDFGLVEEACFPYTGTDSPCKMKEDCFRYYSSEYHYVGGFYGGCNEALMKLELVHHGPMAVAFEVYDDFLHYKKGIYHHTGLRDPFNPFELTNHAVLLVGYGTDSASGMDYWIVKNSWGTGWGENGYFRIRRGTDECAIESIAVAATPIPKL
active: bafetinib -0.452
inactive: [1] -0.004 | nilotinib -0.008 | [2] 0 | dasatinib 0.046 | [3] -0.033 | [4] 0.041 | [5] 0.004 | tipifarnib -0.039 | mubritinib 0.056 | [6] 0.019 | [7] -0.015 | [8] -0.11 | [9] 0.086 | entinostat -0.053 | vorinostat -0.016 | citarinostat 0.015 | silmitasertib -0.053 | [10] -0.057 | [11] 0.063

ESS2 (UniProt Q96DF8)
UniProt Q96DF8, sequence (Q96DF8 whole entry, looked up): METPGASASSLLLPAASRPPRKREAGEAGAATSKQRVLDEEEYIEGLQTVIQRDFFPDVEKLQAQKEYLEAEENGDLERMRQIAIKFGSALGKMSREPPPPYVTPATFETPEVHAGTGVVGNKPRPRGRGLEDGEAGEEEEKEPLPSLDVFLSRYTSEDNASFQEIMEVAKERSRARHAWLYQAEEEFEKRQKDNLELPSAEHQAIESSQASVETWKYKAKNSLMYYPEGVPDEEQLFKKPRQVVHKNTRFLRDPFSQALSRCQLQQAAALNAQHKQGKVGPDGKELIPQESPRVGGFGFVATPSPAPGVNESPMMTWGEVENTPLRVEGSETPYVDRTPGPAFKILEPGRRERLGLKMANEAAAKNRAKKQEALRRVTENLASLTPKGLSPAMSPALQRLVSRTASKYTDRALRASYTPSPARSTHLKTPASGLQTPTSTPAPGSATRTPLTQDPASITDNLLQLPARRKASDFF
inactive: bafetinib -0.186 | [1] -0.07 | nilotinib 0.013 | [2] -0.048 | dasatinib 0.011 | [3] 0.019 | [4] -0.061 | [5] -0.081 | tipifarnib 0.038 | mubritinib 0.008 | [6] 0.036 | [7] 0.048 | [8] -0.078 | [9] 0.069 | entinostat -0.027 | vorinostat -0.012 | citarinostat 0.014 | silmitasertib 0.04 | [10] 0.033 | [11] -0.017

FAM3A (UniProt P98173)
UniProt P98173, sequence (P98173 whole entry, looked up): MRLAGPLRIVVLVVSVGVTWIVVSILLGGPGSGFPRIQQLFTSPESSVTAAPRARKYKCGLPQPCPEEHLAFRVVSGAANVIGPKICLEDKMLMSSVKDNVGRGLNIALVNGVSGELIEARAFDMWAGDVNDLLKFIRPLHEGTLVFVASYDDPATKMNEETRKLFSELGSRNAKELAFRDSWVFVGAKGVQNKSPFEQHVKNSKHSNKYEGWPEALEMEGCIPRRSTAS
inactive: bafetinib -0.027 | [1] 0.023 | nilotinib 0.007 | [2] -0.044 | dasatinib 0.036 | [3] -0.001 | [4] 0.031 | [5] -0.03 | tipifarnib 0.042 | mubritinib 0 | [6] 0.022 | [7] -0.028 | [9] 0.006 | entinostat -0.097 | vorinostat -0.01 | citarinostat 0 | silmitasertib -0.015 | [10] 0.034 | [11] -0.028
active: [8] -0.21

EBNA1BP2 (UniProt Q99848)
UniProt Q99848, sequence (Q99848 whole entry, looked up): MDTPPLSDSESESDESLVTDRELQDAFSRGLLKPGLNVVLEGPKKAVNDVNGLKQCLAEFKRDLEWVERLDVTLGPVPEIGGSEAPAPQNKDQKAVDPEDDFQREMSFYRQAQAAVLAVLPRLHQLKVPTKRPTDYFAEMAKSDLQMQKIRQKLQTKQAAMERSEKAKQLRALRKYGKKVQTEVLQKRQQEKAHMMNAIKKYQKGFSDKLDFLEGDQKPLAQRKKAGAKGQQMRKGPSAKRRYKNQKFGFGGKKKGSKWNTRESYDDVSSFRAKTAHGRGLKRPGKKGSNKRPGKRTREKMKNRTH
inactive: bafetinib 0.312 | [1] -0.114 | nilotinib 0.114 | [2] -0.089 | dasatinib 0.226 | [3] -0.004 | [4] -0.499 | [5] -0.176 | tipifarnib 0.134 | mubritinib -0.124 | [6] 0.05 | [7] 0.006 | [8] 0.195 | [9] 0.158 | entinostat -0.029 | vorinostat 0.133 | citarinostat 0.041 | silmitasertib 0.151 | [10] 0.352 | [11] -0.292

EXOC4 (UniProt Q96A65)
UniProt Q96A65, sequence (Q96A65 whole entry, looked up): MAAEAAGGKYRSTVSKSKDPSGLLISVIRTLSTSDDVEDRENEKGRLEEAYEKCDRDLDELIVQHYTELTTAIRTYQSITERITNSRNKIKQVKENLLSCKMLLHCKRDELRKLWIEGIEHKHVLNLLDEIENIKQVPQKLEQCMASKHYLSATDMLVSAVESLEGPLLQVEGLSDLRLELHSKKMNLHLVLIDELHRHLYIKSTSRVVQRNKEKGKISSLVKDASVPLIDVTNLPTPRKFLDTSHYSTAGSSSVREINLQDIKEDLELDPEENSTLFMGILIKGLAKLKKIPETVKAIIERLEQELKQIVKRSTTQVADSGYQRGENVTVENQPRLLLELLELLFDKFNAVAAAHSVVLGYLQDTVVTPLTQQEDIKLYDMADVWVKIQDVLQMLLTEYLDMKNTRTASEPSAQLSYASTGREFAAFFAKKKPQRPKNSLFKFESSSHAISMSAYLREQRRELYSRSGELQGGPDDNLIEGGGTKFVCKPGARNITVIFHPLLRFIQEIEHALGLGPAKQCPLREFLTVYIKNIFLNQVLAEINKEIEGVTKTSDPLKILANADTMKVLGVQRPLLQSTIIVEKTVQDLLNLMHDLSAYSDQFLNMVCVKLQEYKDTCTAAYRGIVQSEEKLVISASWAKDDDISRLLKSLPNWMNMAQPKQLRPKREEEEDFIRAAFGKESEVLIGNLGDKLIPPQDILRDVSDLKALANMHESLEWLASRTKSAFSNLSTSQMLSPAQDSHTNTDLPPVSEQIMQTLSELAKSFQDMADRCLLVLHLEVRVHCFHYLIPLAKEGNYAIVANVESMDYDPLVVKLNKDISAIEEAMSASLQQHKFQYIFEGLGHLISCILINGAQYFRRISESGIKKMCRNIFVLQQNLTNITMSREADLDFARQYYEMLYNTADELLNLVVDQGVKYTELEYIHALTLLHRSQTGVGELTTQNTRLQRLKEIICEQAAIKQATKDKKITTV
inactive: bafetinib 0.012 | [1] 0.11 | nilotinib -0.068 | [2] -0.155 | dasatinib -0.15 | [3] -0.031 | [4] -0.026 | [5] 0.013 | tipifarnib -0.088 | mubritinib 0.078 | [6] 0.081 | [7] -0.216 | [8] -0.205 | [9] -0.051 | entinostat 0.078 | vorinostat 0.174 | citarinostat 0.16 | silmitasertib 0.091 | [10] 0.044 | [11] -0.094
